Compound activity from PubChem.
HP1b chromo inh = HP1-beta chromodomain-methylated histone interaction inhibition; 390,000 compounds, 0.56% hits; Potency, µM (titrated, usually from 114 µM), most hits filed as inhibitors; P83916; AlphaScreen HP1-beta / biotin-H3K9me3 peptide binding; AID 540317; also: nearly all actives have a fitted effect of over 70% in size
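AlphaScreen: HP1-beta (50 nM) preformed 30 min with biotin-H3(1-18)K9me3 peptide (50 nM) in PBS pH 7.4, 0.01% Tween-20. Compound added for 30 min at RT, then streptavidin donor/nickel chelate acceptor beads (10 ug/mL) for 30 min.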
JMJD2A Tudor = inhibitors of human JMJD2A Tudor domain; O75164; AlphaScreen JMJD2A-Tudor / H3K4me3 peptide binding; Potency, µM (titrated, usually from 114 µM), most hits filed as inhibitors; 390,000 compounds, 4.4% hits; also: nearly all actives have a fitted effect of over 50% in size
G9a block = blocks human histone lysine methyltransferase G9a | Q96KQ7 | G9a H3K9 monomethylation, AlphaScreen, 2 h | Potency, µM (doses to about 102 µM), hits mostly inhibitors | 350,000 compounds, 8.8% hits | AID 504332; also: nearly all actives have a fitted effect of over 75% in size
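G9a (20 nM) preincubated 15 min RT with compounds, then 500 nM biotinylated H3K9 peptide and 20 uM SAM added; 2 h RT reaction. Monomethyl-H3K9 product detected by AlphaScreen with anti-H3K9me1 antibody, streptavidin donor and anti-rabbit IgG acceptor beads.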
BAZ2B inh = inhibitors of human BAZ2B bromodomain. AlphaScreen BAZ2B-H3K14Ac peptide displacement. Potency, µM (doses to about 114 µM), usual class: inhibitors. 360,000 compounds, 4.4% hits. AID 504333; also: nearly all actives have a fitted effect of over 60% in size
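AlphaScreen displacement: compounds (up to 110uM) incubated 30 min at room temperature with a preformed 50 nM BAZ2B/50 nM biotinylated H3K14Ac peptide complex in PBS pH 7.4 with Tween-20. Donor and acceptor beads at 10 ug/mL final added, 20 min light-protected before reading.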
PLK1 PBD inh = inhibitors of human PLK1 polo-box domain binding; P53350; Potency, µM, hits mostly inhibitors; AID 720504; Plk1 PBD binding of FITC phosphopeptide, fluorescence polarization; 360,000 compounds, 2.8% hits; also: series mostly up to about 57 µM; nearly all actives have a fitted effect of over 65% in size
ALOX12 inh = inhibitors of human 12S-lipoxygenase ALOX12; 580,000 compounds, 1.1% hits; purified 12hLO, xylenol orange hydroperoxide absorbance; Potency, µM (top dose mostly 108 µM), most hits filed as inhibitors; AID 1671190
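Hydroperoxide product was detected by ferrous iron/xylenol orange as the 573 to 405 nm absorbance ratio. Arachidonic acid at 40 uM (final) was turned over for 30 min at room temperature by 150 nM human 12hLO, pH 7.0 Hepes buffer, after 15 min compound preincubation.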
Hits are given with their value; – = inactive; ? = inconclusive; · = no result shown; [ ] = dose if it differs, or a comment. An excerpt weighted towards active compounds, which were near 9% of everything screened. Calls follow the shape of the dose curve; as a rule, active = well fitted curve in the direction sought with a large enough effect; inconclusive = small, poorly fitted or top-dose-only effect, or another doubt; inactive = no such curve, though single readings can be large; an effect the other way counts as inactive or inconclusive.

SMILES | HP1b chromo inh | JMJD2A Tudor | G9a block | BAZ2B inh | PLK1 PBD inh | ALOX12 inh
O=C(Nc1cccc(O)c1)c1ccc(S(=O)(=O)N2CCCCCC2)cc1 | – | – | – | – | – | –
COc1ccc(NS(=O)(=O)c2cc(NC(=O)c3ccc(Cl)cc3)ccc2N2CCOCC2)cc1 | – | – | · | · | – | –
O=C(NCc1cccc(Cl)c1)C1Cc2c(-c3cccc(F)c3)ccnc2O1 (configuration not stated) | · | · | · | · | – | –
C=C1c2cc(C)ccc2NC(=O)N1c1ccc(C)cc1 | – | – | 10µM | – | – | –
COCCOc1ncccc1-c1noc([C@@H]2CCCN2CC2CC2)n1 | · | · | · | · | · | –
Cc1cc2c(cc1S(=O)(=O)N1CCN(c3cccc(C(F)(F)F)c3)CC1)OCC(=O)N2 | – | ? | · | ? | 21µM | –
Cc1c(C(=O)Oc2ccc(-c3cnc4ccccc4n3)cc2)cccc1[N+](=O)[O-] | – | – | 20µM | – | – | –
COc1ccc(CC(=S)NCCc2ccccc2)cc1 | ? | – | –[0.501 µM] | – | 7.52µM | ?
Cc1cccc(NC(=O)C2CCCN(C(=O)Nc3ccc(F)cc3)C2)c1 (configuration not stated) | – | – | – | – | – | –
CSc1nc(O)c(C(c2ccc(O)cc2)c2c(O)nc(SC)[nH]c2=O)c(=O)[nH]1 | ? | – | 10µM | ? | ? | ?
O=C(Nc1ccc(S(=O)(=O)Nc2nccs2)cc1)c1ccc(F)c(S(=O)(=O)N2CCOCC2)c1 | – | – | ? | – | – | –
CC(C)OCCCn1c(=O)c2ccccc2n2c(-c3ccccc3F)nnc12 | – | – | – | – | · | –
Cn1ncc2c(=S)nc(Cl)[nH]c21 | – | 22µM | · | · | 27µM | 7.1µM
CSCC[C@H](NC(=O)OCc1ccccc1)C(=O)O | – | ? | – | – | – | –
CC(=O)Nc1cccc(NC(=O)CSc2ccc(-c3ccco3)nn2)c1 | – | ? | 39.8µM | ? | ? | ?
CSc1ccc(/C=N/n2c(COc3ccccc3)n[nH]c2=S)cc1 | ? | ? | 22µM | ? | 34µM | –
Cc1nc(N2CCCCC2)n(CC(=O)Nc2cccc(Cl)c2C)c(=O)c1C | · | · | · | · | · | –
CCOc1ccc(NC(=O)Cn2nnc(-c3ccc(C(N)=O)cc3)n2)cc1S(=O)(=O)N1CCCC1 | – | – | 79µM | – | – | –
O=S(=O)(/N=C/c1c(O)ccc2ccccc12)c1ccccc1 | 79µM | 56µM | 1.4µM | – | 15µM | –
O=[N+]([O-])c1cccc(NC(=S)NCc2ccncc2)c1 | – | – | 35.5µM | – | – | –
O=C(CSc1nc2ccc(NC(=O)C34CC5CC(CC(C5)C3)C4)cc2s1)Nc1ccc(F)cc1 | · | · | · | · | · | –
O=c1[nH]c(C2CCCN(Cc3cccc(Cl)c3)C2)nc2ccc(F)cc12 (configuration not stated) | · | · | · | · | · | –
CCOc1ccc2c(c1)[N+](C)(C)C(C)(C)C=C2C | – | 18µM | ? | – | – | ?
C=CCn1c(SCCOC)nc2c1c(=O)[nH]c(=O)n2C | – | – | 40µM | – | ? | –
CCOC(=O)/C=C1\CC(C(=O)OCC)Oc2ccccc21 (configuration not stated) | – | – | – | · | – | ?
SMILES | HP1b chromo inh | JMJD2A Tudor | G9a block | BAZ2B inh | PLK1 PBD inh | ALOX12 inh
O=C1CC[C@H](C(=O)O)N1 | · | · | – | · | · | –
CC(=O)Nc1ccc(C(=O)N(C)c2ccccc2)cc1 | – | – | – | – | – | –
O=C(Nc1ccc(F)cc1F)N1CCCN(c2ccc([N+](=O)[O-])cn2)CC1 | – | – | – | – | – | –
N#Cc1ccc(NC(=O)COC(=O)C2=COCCO2)cc1 | – | – | – | – | – | –
O=C(O/N=C1\CCCCC1c1ccc([N+](=O)[O-])cc1[N+](=O)[O-])c1c(F)cccc1F (configuration not stated) | – | 44.7µM | 39.8µM | ? | ? | –
C#CCOc1c(Cl)cc(/C=C(/C#N)C(=O)OCC)cc1OC | · | · | · | · | · | –
CSc1nnc(CNC(=O)C23CC4CC(CC(C4)C2)C3)n1Cc1ccccc1 | – | – | – | – | – | –
O=C(COC(=O)Cc1cccc(C(F)(F)F)c1)NCC1CCCO1 (configuration not stated) | – | – | ? | – | – | ?
CCCCN(C(=O)COC(=O)c1nc2nccc(C)n2n1)C1CCS(=O)(=O)C1 (configuration not stated) | – | – | – | – | – | –
COc1ccc(-c2cc(C[C@H]3CNCC[C@H]3CC(=O)N3CCN(c4ccccc4OC)CC3)no2)cc1 | · | · | · | · | · | 28.2µM
C=CCNc1nc(SCC=C)nc2ccsc12 | – | – | –[12.7 µM] | – | – | –
Cc1oc(-c2cccc(Cl)c2)nc1CN1CCCC(C(=O)NC(C)c2ccc3c(c2)OCCO3)C1 (configuration not stated) | – | ? | 50µM | ? | – | –
O=C1c2ccccc2C(=O)N1CC#CCN1CCN(C(c2ccccc2)c2ccccc2)CC1 | – | ? | ? | 50µM | – | ?
N#C/C(=C(/O)CCCl)c1ccccn1 | – | ? | 32µM | ? | – | –
Cc1ccccc1NC(=O)COc1coc(CN2CCCc3ccccc32)cc1=O | – | ? | 50µM | 50µM | – | ?
CC/C(=C/c1sc2ccc(C)cc2[n+]1CCO)SC | – | ? | · | ? | – | ?
CC1CCC(C(C)[C@H]2CCC3C4CC(=O)C5C[C@@H](O)CC[C@]5(C)C4CC[C@@]32C)=NC1 (some centres not stated) | · | · | · | · | · | –
CCOc1ccc(CN2CCNC(=O)C2CC(=O)O)cc1 (configuration not stated) | – | – | – | – | – | –
CCN1CCN(CCCN(Cc2ccco2)C(=S)Nc2ccc(C)c(Cl)c2)CC1 | – | – | 35.5µM | – | – | –
COc1ccc(C2OC34CCCCC3C(C#N)(C#N)C2(C#N)C(=N)O4)cc1 (configuration not stated) | – | – | 50µM | – | – | –
Cc1ccc(S(=O)(=O)C2(S(=O)(=O)c3ccc(C)cc3)CC2)cc1 | – | – | – | – | – | –
CCOC(=O)c1c(NC(=O)CSc2nc3c(c(=O)n(C)c(=O)n3C)n2C(C)C)sc(C)c1C | – | – | –[12.7 µM] | – | – | –
O=C(C1CC1)N1C[C@@H]2OCC(=O)N(Cc3ccncc3)[C@@H]2C1 | · | · | · | · | · | –
CC1CCC(NC(=O)c2cc(-c3ccccc3)nc3ccccc23)CC1 (configuration not stated) | · | · | · | · | · | 0.79µM
CCOc1ccc2nc(NC(=S)N(C)C)sc2c1 | ? | 13µM | 1.6µM | 35µM | 19µM | 45µM
SMILES | HP1b chromo inh | JMJD2A Tudor | G9a block | BAZ2B inh | PLK1 PBD inh | ALOX12 inh
O=S(=O)(Nc1ccccc1O)c1cccc2cccnc12 | – | – | ? | – | – | –
COc1cc(C2/C(=C(\O)c3ccc4c(c3)CC(C)O4)C(=O)C(=O)N2CC2CCCO2)cc(OC)c1OC (configuration not stated) | – | – | 50µM | ? | – | ?
O=S(=O)(Cc1ccc(Cl)cc1)N1CCN(Cc2ccccc2)CC1 | – | – | ? | – | – | –
Cc1cc2oc(=O)c3c(c2cc1OCc1nn[nH]n1)CCCC3 | – | – | 71µM | ? | – | –
CCOCCCNS(=O)(=O)c1ccc2c(c1)CCN2C(=O)CC | – | – | –[12.7 µM] | – | – | –
Cc1cccc(-n2nnnc2Sc2nnnn2-c2ccccc2)c1C | · | · | · | · | · | –
COc1ccc(C2=NS(=O)(=O)N(C)C(C(=O)Nc3ccc(C)cc3)=C2)cc1 | – | – | ? | ? | – | –
CCOC(=O)c1[nH]c(C)c(/C(O)=C2\C(=O)C(=O)N(CCN3CCOCC3)C2c2cccs2)c1C (configuration not stated) | – | ? | 45µM | – | – | –
O=[N+]([O-])c1ccc(NC(=S)NCCc2ccc(Cl)cc2)cc1 | – | ? | – | ? | – | ?
